Measured values taken from ChEMBL document CHEMBL3988442, “University of Dundee, Small-Polar-MMV Screening Library” (2021).
In all, about 48,000 compounds went through this assay and about 13,000 (27%) showed an effect of 50% or more. This is one part of the list.

Test system: Wolbachia pipientis
Assay: Anti-Wolbachia Cell-Based Screen
Type: functional
Set-up: scale not given: in the data most compounds retested in dose-response had high values
Settings: 5 µM

Structure (SMILES)	Percent Effect
O=C([C@@H]1CCCO1)N1CCn2c(Cn3cccn3)cnc2C1	2.282%
Cc1ccsc1-c1cc(C(=O)O)cc(S(=O)(=O)NCc2ccccn2)c1	-12.11%
O=C(CN1CCCC1Cn1cccn1)NC1CCN(C2CC2)CC1 (configuration not stated)	-5.086%
O=C(N[C@@H]1CC[C@@H](n2ccnc2)[C@@H]1O)c1cc2c(s1)CCC2	100.6%
COCC1c2c(cnn2CC2CCOCC2)CCN1Cc1ccoc1.O=C(O)C(F)(F)F.O=C(O)C(F)(F)F (configuration not stated)	-3.551%
CC(C)n1cnnc1CN(C)CC1CCCNC1 (configuration not stated)	-3.149%
Cc1ccsc1[C@@H]1CCN(C(=O)CCC(=O)N2CCCCCC2)C[C@H]1O	-6.445%
Cc1cccc(C2(NCCCS(C)(=O)=O)CCCC2)c1	-2.725%
O=C(C1CC(=O)N(c2n[nH]c3cc(Br)ccc23)C1)N1CCCC1 (configuration not stated)	93.67%
CCCS(=O)(=O)NCc1cccnc1Oc1ccc(C)nc1	-8.382%
N#Cc1cc2c(nc1O)CCCCC2	109.4%
Cc1nccn1-c1ncccc1CNC(=O)c1ccc(O)nc1	-1.557%
COc1ccc(-c2cc(C3CCOC3)c(C#N)c(N)n2)cn1 (configuration not stated)	-5.09%
CCOc1cc(C(=O)NS(C)(=O)=O)cc(-c2ccccc2)c1OC	4.998%
CN(CCn1cccn1)S(=O)(=O)c1cccc(Cl)c1C#N	-13.18%
Cc1nc(N2CCCC2)nc2c1CCN(C(=O)N1CCCC1)CC2	98.24%
Cc1nc(CNC(=O)CCN2CCN(c3ccccn3)CC2)oc1C	-3.101%
COCCNC(=O)C1CN(Cc2csc(C)n2)Cc2ccnn2C1.O=C(O)C(F)(F)F (configuration not stated)	0%
Cc1cncnc1C1CCN(CC(N)=O)CC1	132.7%
CC(C)Cn1cnnc1C1CCCN1C(=O)c1cc2ccccn2c1 (configuration not stated)	-13.41%
CCS(=O)(=O)N1CCC2(CC1)CC(OCC1CC1)CO2 (configuration not stated)	-14.92%
N[C@@H]1c2ccccc2C2(CCN(C(=O)c3ccc(=O)[nH]c3)CC2)[C@H]1O	2.656%
Cc1nnc2n1CCN(Cc1csc(Cc3ccccc3)n1)C2	-6.731%
O=C(CCc1ccc2c(c1)OCO2)Nc1cccnc1-n1cncn1	6.275%
O=C(Cc1cccs1)N1CCOCC1c1ccccc1 (configuration not stated)	-1.023%
COc1ccc(CN2C[C@@H](O)[C@](O)(CNC(=O)c3ccccn3)C2)cc1	112%

Structure (SMILES)	Percent Effect
O=C(Cc1cccc(O)c1)N1CCCC(O)(CN2CCCC2)CC1 (configuration not stated)	146.3%
CCc1nc(NC(=O)NCCc2scnc2C)nn1C	3.208%
NCc1ccc(N2CCN(c3ncccn3)CC2)c(F)c1	3.698%
COc1ccccc1N1CCN(C(=O)Cn2nc(C)c(C)c2C)C(C)C1 (configuration not stated)	5.362%
COC(=O)CN(CC1CCOC1)C1CC1 (configuration not stated)	-11.06%
CC(C)C(O)C1CCN(c2ccnc(C(=O)NCc3ccco3)c2)CC1 (configuration not stated)	-3%
Cc1cc(C)n(CC2CN(CC(=O)NC(C3CC3)C3CC3)CCO2)n1 (configuration not stated)	97.21%
COCC(=O)Nc1ccc2c(c1)CN(C(=O)c1ccco1)CC2	105.1%
CCOc1ncccc1C(=O)NC1CCCN(c2ncccn2)C1 (configuration not stated)	120.7%
CCc1cccc2cc(CN)c(=O)[nH]c12	94.88%
O=C(O)CCN(Cc1ccc(F)c(F)c1)C(=O)C1CC1	170.7%
COc1ccccc1-c1csc(-c2cccc(C(=O)O)c2)n1	1.276%
CCOC(=O)c1sc(NC(=O)CN2C(=O)CCC2=O)c(C#N)c1C	132.7%
CCn1c(Nc2ccccc2OC)nc2c(C)nn(C)c2c1=O	5.481%
CC(C)C1CN(C(=O)Nc2cnn(CC(F)F)c2)CCS1 (configuration not stated)	-11.36%
O=C(c1cccs1)N1CCc2c(nc(N3CCCCC3)[nH]c2=O)C1	121.5%
O=C(O)c1ccnc(-c2ccnc(NCCc3cscn3)n2)c1	6.299%
CCN1CC2(CCN(C(=O)N(C)C)CC2)COc2ccccc2S1(=O)=O	88.03%
CC(=O)N1CCC(c2cc3c(ncn3C)c(-c3cnn(C)c3)n2)CC1	-10.45%
O=C(c1ccc(O)c(Cl)c1)N1CCC(c2n[nH]c(C3CC3)n2)CC1	7.915%
Cc1cccc2sc(NC(=O)CN3CCCC(O)(CO)C3)nc12 (configuration not stated)	-1.543%
Cc1ccccc1CCNC(=O)N1CCCC(c2nncn2C)C1 (configuration not stated)	7.468%
Cc1cccc(NC(=O)N2CCCn3cnc(CN(C)C(C)C)c3C2)c1.O=C(O)C(F)(F)F	110.9%
COc1ccc2c(C)c(C(=O)NCCCc3csc(N)n3)oc2c1	-14.38%
Cc1c[nH]nc1C1CCCCN1C(=O)Cn1cc(Cl)cn1 (configuration not stated)	-1.424%
Cc1cc(C)nc(NC2CCN(CCOC(C)C)CC2)n1	107%

Structure (SMILES)	Percent Effect
O=C(NCc1ccncc1)N1CCSCC1CCO (configuration not stated)	-7.144%
CCN1CCN(C(=O)c2ccn(C)c(=O)c2)CC1	15.1%
O=C([C@H]1CN(Cc2nccs2)C[C@H]2OCC[C@@H]12)N1CCCC1	-16.26%
Cc1ccc(CN(C)C)cc1NC(=O)C1CC=CC1	-13.67%
CN1Cc2c(C(=O)NCC3CCCO3)ncn2-c2ccccc2S1(=O)=O (configuration not stated)	113.6%
Cc1cccc(N2CCN(c3ccn4c(=O)[nH]nc4n3)CC2)c1C	-10.93%
CCc1cnc(CN(C)C2CCN(CCc3ccccn3)C2)o1 (configuration not stated)	-9.613%
CNC(=O)C1(c2cnccn2)CCCN1C(=O)c1cccc(C)n1 (configuration not stated)	90.25%
CCNc1nc(C)c(C(=O)N(C)Cc2nc(-c3ccncc3)no2)s1	-39.74%
COCCN(Cc1nc2c(cnn2C)c(=O)[nH]1)C(C)c1ccccc1 (configuration not stated)	98.63%
COc1cccc(CN(C)C(C)c2ccon2)c1OCCn1ccnc1 (configuration not stated)	6.714%
CC(C)n1nc(CN2CCOCC2)c2c1CN(C(=O)c1ccno1)C2.O=C(O)C(F)(F)F	102.9%
CNC(=O)c1cn2cc(-c3ccc(F)cc3)n(CC=C(C)C)c(=O)c2n1	0.6659%
CN(Cc1nnc(C2CC2)n1C)C1CCN(Cc2nccn2C)C1 (configuration not stated)	117.3%
Cc1nc(CN2C[C@@H]3CN(C(=O)CC(F)(F)F)C[C@@H]3C2=O)cs1	-5.241%
CCn1ncnc1C(C)Nc1cc(C2CC2)ncn1 (configuration not stated)	83.57%
Cc1cc(CN2CCOC(CN(C)C)C2)no1 (configuration not stated)	-11.72%
COCCCN1C(=O)CC[C@H]2CN(Cc3ccc4nonc4c3)CC[C@H]21	-13.98%
Cc1cc(S(=O)(=O)NCC(O)c2sccc2C)ccc1F (configuration not stated)	4.369%
O=C(NC1CCCc2nc(N3CCOCC3)ncc21)C1CCCCC1 (configuration not stated)	91.3%
COc1ccncc1NC(=O)c1[nH]nc(C(C)C)c1Br	-9.572%
Cc1ccc(CN2CCCn3c(nc(CN4CCCC4)cc3=O)C2)s1.O=C(O)C(F)(F)F.O=C(O)C(F)(F)F	-4.249%
CSc1nc2cc(C)n(CC(N)=O)c2c(=O)n1CC(C)C	0.2317%
CC(=O)N1CCC2(CC1)CC(N1CCOCC1)c1ccc(C)cc12.O=C(O)C(F)(F)F (configuration not stated)	0.6002%
COCCOc1ncccc1C(=O)N1CCCC(n2ccnc2C)C1 (configuration not stated)	113.9%
O=C(NCCn1ccnc1-c1cc2n(n1)CCNC2)c1ccncc1	-6.247%

Structure (SMILES)	Percent Effect
CC(C)C(=O)N1CCC(n2nc(-c3ccco3)ccc2=O)CC1	101.9%
CN1CCC(CCNC(=O)c2ccc(N(C)S(C)(=O)=O)cc2Cl)CC1	-5.905%
Cc1cccc2[nH]c(C3CCN(C(=O)c4c[nH]c(=O)[nH]c4=O)CC3)nc12	-6.416%
c1ccc(CNc2ncc(CN3CCCN4CCC[C@H]4C3)cn2)cc1	-5.428%
Cc1oc(-c2cccs2)nc1C(=O)N(C)C1(C#N)CCC1	6.807%
O=C(Nc1cccc(F)c1)NC1CCN(Cc2ccncc2)CC1	-11.06%
CS(=O)(=O)Nc1cccc(CNC(=O)c2cccs2)c1	8.71%
O=C1N(CCCc2ccccc2)CCCC1(O)CNCC1CCCCC1 (configuration not stated)	25.76%
CC(Oc1cccc(Cl)c1)C(=O)Nc1cnn(CC(=O)NC2CC2)c1 (configuration not stated)	3.95%
Cc1csc(C(C#N)C(=O)Nc2ccccc2)n1 (configuration not stated)	-10.65%
COc1ccc(Cl)cc1NC(=O)CCC1CCCN(Cc2ncon2)C1 (configuration not stated)	23.91%
Cc1cnn(C2CN(CC(O)c3ccccc3)C2)c1 (configuration not stated)	7.133%
CCCn1ncc(C(=O)NC2CCN(C3CCOCC3)CC2)c1C	-3.665%
CN1CCN(C[C@@H]2CN(C(=O)CCc3cn[nH]c3)C[C@@H]2CO)CC1	-11.62%
O=C1CC(C(=O)O)C2(CCN(C(=O)Nc3ccccc3Cl)CC2)N1 (configuration not stated)	8.972%
CN1CCCN(S(=O)(=O)c2cnn(C)c2)c2cc(Cl)ccc21	-13.02%
CC(C)(C)c1cc(NC(=O)CN(Cc2ccco2)Cc2cccs2)on1	15.1%
CC(=O)N1CCN(C(=O)c2snnc2C)[C@H]2CS(=O)(=O)C[C@H]21	-13.7%
Cc1cccc(C)c1OC1CN(Cc2cnc(-c3ccco3)nc2)C1	-6.327%
Cc1ccc(Cl)cc1NC(=O)C1CC(=O)N(Cc2ccccn2)C1 (configuration not stated)	-6.487%
COC(=O)c1ccc(N(C)C2CCC2)nn1	-14.02%
O=C(c1ccc2c(c1)OCCCO2)N1CCCCC1C1OCCO1 (configuration not stated)	-8.172%
CN1CCc2nnc(C3CCCN3S(=O)(=O)c3ccc(F)cc3)n2CC1 (configuration not stated)	101.3%
COc1nc(C)ccc1CNC(=O)NC(C)(C)c1ncc(C)s1	40.1%
